Source: PubChem BioAssay
SKKanGAS inh: blocks kanamycin growth of S. pyogenes SKKanGAS strain | BacTiter-Glo, 6 h | inhibition, % at 7.5 µM | 300,000 compounds, 1.3% hits | AID 1662;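 active means mean replicate score, as percent of positive control median, at least 50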;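 further: strain carries kanamycin resistance gene driven by streptokinase promoter and grows in 40 µg/ml kanamycin; loss of luminescence reflects streptokinase promoter inhibition or plain growth inhibition; 0% = median of DMSO wells and 100% = positive control at its reference dose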
ATG4B inhibitor: blocks human ATG4B protease cleavage of LC3 substrate. Q9Y4P1. ATG4B cleavage of LC3-PLA2, NBD-HPC fluorescence, 1 h. inhibition, % at 8.33 µM. 340,000 compounds, 0.51% hits; in the data active means inhibition above about 40%
Target sequence (Q9Y4P1 whole entry, looked up): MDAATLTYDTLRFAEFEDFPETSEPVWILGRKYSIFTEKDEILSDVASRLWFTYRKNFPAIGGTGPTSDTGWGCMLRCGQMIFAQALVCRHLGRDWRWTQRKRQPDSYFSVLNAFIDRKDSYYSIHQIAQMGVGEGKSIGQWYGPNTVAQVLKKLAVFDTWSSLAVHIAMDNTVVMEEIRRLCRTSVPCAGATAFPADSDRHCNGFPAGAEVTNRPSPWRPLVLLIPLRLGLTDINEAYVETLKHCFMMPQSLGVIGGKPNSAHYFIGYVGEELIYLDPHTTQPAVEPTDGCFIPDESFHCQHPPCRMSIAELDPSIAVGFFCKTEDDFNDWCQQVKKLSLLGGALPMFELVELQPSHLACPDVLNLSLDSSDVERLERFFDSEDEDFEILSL
tim10-1 inh: tim10-1 yeast growth inhibition; S. cerevisiae tim10-1 ts strain growth, BacTiter-Glo, 24 h; 330,000 compounds, 2.2% hits; AID 463190; inhibition, % at 20 µM;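 active means inhibition of at least 40%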;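 further: mutant grown at 25 °C; 0% = DMSO wells with yeast and 100% = wells holding no yeast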
PfHsp90 yeast 2: reduces growth (ATP signal) of yeast expressing P. falciparum Hsp90; S. cerevisiae expressing PfHsp90, BacTiter-Glo ATP, 48 h; yeast lacking PDR1 and PDR3 efflux regulators; inhibition, % at 9.4 µM; 310,000 compounds, 0.32% hits; AID 504621;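 active means every replicate shows inhibition above about 80%, whatever the replicate mean, limit read from the data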;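 further: 0% = DMSO neutral controls and 100% = 20 µM radicicol positive controls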
TIM10 inh: growth inhibitors of TIM10 yeast strain; AID 463195; inhibition, % at 10 µM; 330,000 compounds, 1.4% hits; S. cerevisiae TIM10 strain growth, BacTiter-Glo luminescence, 24 h;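 active means inhibition of 40% or more at the single tested concentration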;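 further: wild-type TIM10 isogenic control strain grown at permissive 25 °C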
tim23-1 inh: tim23-1 yeast growth inhibition; 330,000 compounds, 1.3% hits; S. cerevisiae tim23-1 growth, BacTiter-Glo luminescence, 24 h; inhibition, % at 20 µM;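 active means growth inhibition of the mutant yeast at or above 50%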;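 further: temperature-sensitive mutant grown at 25 °C; plate controls were DMSO-treated mutant yeast for no effect and medium wells lacking yeast for full effect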
tim23-1 conf: tim23-1 yeast growth inhibition, confirmed | shares compounds with tim23-1 inh | S. cerevisiae tim23-1 growth, BacTiter-Glo luminescence, 24 h | inhibition, % at 20 µM | 4,400 compounds, 83% hits | AID 463218;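 active means inhibition above about 39% in either of two replicate wells at 20 µM, limit read from the data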;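 further: temperature-sensitive tim23-1 mutant grown at 25 °C; 0% = DMSO wells with yeast and 100% = medium wells without yeast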
* hit, by the source's call; nt = no result given; ! = not confirmed by another sample. Most compounds without a hit are left out; they make up all but 4.7% or so of the library.

SMILES	SKKanGAS inh	ATG4B inhibitor	tim10-1 inh	PfHsp90 yeast 2	TIM10 inh	tim23-1 inh	tim23-1 conf
O=S(=O)(Nc1ccc(O)c2ccccc12)c1cccs1	28	-7	12	2	29	57*	44*
O=C(c1cc(-c2ccc(O)cc2)on1)N1CCc2ccccc2C1	3	23	27	-20	7	72*	56*
CCN1/C(=C/c2ccc3ccccc3[n+]2CCCS(=O)(=O)[O-])C=Cc2cc(C)ccc21	15	5	nt	16	nt	nt	nt
CC(=O)Nc1n[nH]c(-c2ccc(C)cc2)c1C	1	-4	6	-3	0	1	nt
CCCCSC1=C(C#N)C(c2ccccc2C)CC(=O)N1 (stereo unspecified)	-3	-3	25	13	6	51*	52*
CCOC(=O)c1cc(CC)sc1NC(=O)C1CC1	-10	-5	15	0	9	27	nt
Cc1cc(C)nc(SCC(=O)c2cc3ccccc3oc2=O)n1	4	1	16	1	22	50*	43*
CCOC(=O)c1cn(-c2ccccc2)nc1-c1ccncc1	nt	-4	38	-57	35	51*	46*
O=C(Nc1cc(-c2ccccc2)[nH]n1)c1ccccc1F	-4	1	-15	nt	13	51*	41*
O=C(NC(=S)NC1CCCCC1)c1ccccc1	2	26	33	-22	29	62*	56*
CCCCn1c(N)c(N(CCC(C)C)C(=O)c2ccc3c(c2)OCCO3)c(=O)[nH]c1=O	-8	-1	30	nt	22	59*	56*
Cc1ccc(-c2nc3n(n2)Cc2ccccc2-3)cc1	4	17	14	10	20	54*	50*
Cc1cc(OCC(=O)c2ccc(C(F)(F)F)cc2)n2cnnc2n1	4	-5	-12	1	-3	96*	0
COc1ccc(Nc2cc(NCCCO)c([N+](=O)[O-])c3nonc23)cc1	-10	4	3	-34	18	17	nt
Cc1nc([N+](=O)[O-])c(C(=O)OCc2ccccc2Br)n1C	-2	-4	31	-6	27	13	nt
COC(=O)C1=C(C)N(Cc2ccccc2)C(=S)N[C@H]1c1cccc(F)c1	1	2	37	-42	19	52*	38
O=C(Nc1nc2ccccc2[nH]1)c1cccc([N+](=O)[O-])c1	9	-4	0	-23	0	-20	nt
COc1ccc(CN2CCC(=O)N([C@H](CO)Cc3ccccc3)CC2)cc1	-3	-8	-13	2	-4	1	nt
CC/C(=N\NC(C)=O)c1ccc(OC(F)F)cc1	-4	nt	4	nt	-12	9	nt
CN1/C(=C/C(=S)NC(=O)C2(C)CC2(Cl)Cl)C(C)(C)c2ccccc21 (stereo unspecified)	28	7	1	27	27	37	nt
Clc1cc2cccnc2c2ncccc12	nt	-10	9	3	14	65*	39
Cc1ccc(S(=O)(=O)N(C)CC(=O)OCC(=O)NCCN2C(=O)CSC2=O)cc1	nt	-2	22	1	-4	-1	nt
Cc1cccc(Nc2nc(-c3sc(C)nc3C)cs2)c1	-6	-7	23	-8	36	43	nt
COc1cc(CNc2ccc(O)cc2)cc(Br)c1OCc1ccccc1	4	-2	18	3	14	50*	55*
O=C(CCN1C(=O)c2ccccc2C1=O)NCc1cccc(Cl)c1	-4	-2	14	15	-1	14	nt
SMILES	SKKanGAS inh	ATG4B inhibitor	tim10-1 inh	PfHsp90 yeast 2	TIM10 inh	tim23-1 inh	tim23-1 conf
COC(=O)c1c(NC(NC(C)=O)C(Cl)(Cl)Cl)sc2c1CCCC2 (stereo unspecified)	-16	0	33	14	32	22	nt
COc1ccccc1/C=C/C(=O)c1ccccc1	-3	2	nt	13	nt	nt	nt
CC(=O)c1ccc(OCCCC(=O)OCc2nnc(-c3ccc(Cl)cc3)o2)cc1	-8	-4	38	18	-11	10	nt
O=C(NCCN1CCOCC1)c1cc(-c2ccc(Br)cc2)on1	-4	6	5	12	7	10	nt
O=C(C(Cc1ccccc1)n1cccc1)N1CCN(c2ccccc2)CC1 (stereo unspecified)	1	8	17	-12	12	55*	31
COc1cc(/C=C(\C#N)C(=O)N2CCc3ccccc32)ccc1O	-8	-4	30	3	13	55*	60*
CC(=O)Nc1ccc(S(=O)(=O)N2CCC(C(=O)NCCc3c[nH]c4ccccc34)CC2)cc1	1	-4	0	4	-6	0	nt
CC(=O)CCc1oc2c([N+](=O)[O-])cccc2c1-c1ccc(C)o1	-1	-7	-4	-4	5	12	nt
O=C(CCNC(=O)c1ccco1)NCc1ccccc1	-2	3	4	nt	-1	17	nt
CCCC(=O)NC(c1ccccc1Cl)c1ccc2cccnc2c1O (stereo unspecified)	18	3	4	113*	-22	50*	53*
COc1ccc(C=NNC(=O)CCCC(=O)NN=Cc2ccc(OC)c(O)c2)cc1O	nt	-12	nt	22	nt	nt	nt
CCOC(=O)Cn1nnnc1CN(Cc1cccs1)Cc1cc2cc(C)ccc2[nH]c1=O	-2	-11	2	10	20	12	nt
Cc1ccc(-c2ccc(S(=O)(=O)N3CCCC3)cc2)cc1	nt	-2	12	25	-6	19	nt
CCOC(=O)C1CCN(Cc2cc(Cl)c3ccccc3c2O)CC1	5	-6	29	33	25	39	nt
Cc1ccc(/C=N/n2c(COc3ccccc3)n[nH]c2=S)o1	-3	-5	37	11	37	36	nt
CSc1ccc(/C=C(\C#N)C(=O)NC2CCCCC2)cc1	-4	3	35	17	31	50	51*
CC[C@@]1(c2ccccc2OC)ON(c2ccccc2C(F)(F)F)C1=O	nt	0	5	-10	34	57*	51*
O=C(CSc1nc2ccccc2[nH]1)Nc1ccccc1F	-7	-4	0	nt	5	44	nt
Nc1nonc1C(=O)N/N=C/c1cc(Br)ccc1O	-6	-2	-3	-23	14	52*	56*
O=C(O)CCN1C(=O)/C(=C\c2ccc(OCc3ccccc3)c(OCc3ccccc3)c2)SC1=S	20	18	27	-2	11	6	nt
Cc1ccc(CN2CCN(/N=C/c3cc(Br)cc(Br)c3O)CC2)cc1	2	-2	25	22	12	59*	59*
O=C(Nc1ccc2nc(-c3ccc(Br)o3)[nH]c2c1)c1cccs1	12	-12	18	nt	38	73*	72*
COc1ccc2c(c1)C(c1ccc([N+](=O)[O-])cc1)=NNC(c1ccco1)=N2	29	28	39	8	33	53*	37*
